Reference: PubChem BioAssay AID1159580 (chemical genetic matrix, 2015)
The campaign covered roughly 5,500 compounds. About 2,000 (36%) were called active. Roughly 18% stayed inconclusive and do not appear here. Cut-off read from the data, not from the text of the source: active = normalized growth mostly below about 0.91 (no sharp cut-off); inconclusive = no clear call, values can overlap the other calls; inactive = mostly above about 0.92. The list shows a part of the results.

Assay: chemical genetic growth profiling, strain panel (AID 1159580);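 note: tested at 20 µM; growth read once vehicle control cultures reached saturation at 30 °C; 1 = growth at the plate median or of vehicle wells; lower values mean less growth of the strain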
Conditions: growth OD

Measured: normalized growth

CC(C)(Sc1cc(C(C)(C)C)c(O)c(C(C)(C)C)c1)Sc1cc(C(C)(C)C)c(O)c(C(C)(C)C)c1
inactive: S. cerevisiae deletion strains, locus YJR075W, strain HOC1, hits give low values 1.01 | S. cerevisiae deletion strains, locus YKL068W, hits give low values 1.01 | S. cerevisiae deletion strains, locus YKL085W, strain MDH1 (second series), hits give low values 1.05 | S. cerevisiae deletion strains, locus YKL085W, strain MDH1, hits give low values 1.05 | S. cerevisiae deletion strains, locus YKL160W, strain elf1, hits give low values 0.99 | S. cerevisiae deletion strains, locus YKL190W, strain CNB1, hits give low values 1.01 | S. cerevisiae deletion strains, locus YKR001C, strain vps1, hits give low values 1.02 | S. cerevisiae deletion strains, locus YKR026C, strain gcn3, hits give low values 0.987 | S. cerevisiae deletion strains, locus YKR091W, strain srl3, hits give low values 1.02 | S. cerevisiae deletion strains, locus YLL001W, strain dnm1, hits give low values 0.996 | S. cerevisiae deletion strains, locus YLL026W, hits give low values 1 | S. cerevisiae deletion strains, locus YLL041C, strain sdh2, hits give low values 1.01 | S. cerevisiae deletion strains, locus YLR027C, strain aat2, hits give low values 0.994 | S. cerevisiae deletion strains, locus YLR039C, strain RIC1, hits give low values 1.02 | S. cerevisiae deletion strains, locus YLR058C, strain SHM2, hits give low values 1.01 | S. cerevisiae deletion strains, locus YLR102C, strain apc9, hits give low values 1.03 | S. cerevisiae deletion strains, locus YLR113W, strain HOG1, hits give low values 1.01 | S. cerevisiae deletion strains, locus YLR221C, strain rsa3, hits give low values 1.01 | S. cerevisiae deletion strains, locus YLR258W, strain gsy2, hits give low values 1.01 | S. cerevisiae deletion strains, locus YLR262C, strain YPT6 (second series), hits give low values 1 | S. cerevisiae deletion strains, locus YLR262C, strain YPT6, hits give low values 1.01 | S. cerevisiae deletion strains, locus YLR268W, strain sec22, hits give low values 1.09 | S. cerevisiae deletion strains, locus YLR320W, strain mms22, hits give low values 1 | S. cerevisiae deletion strains, locus YLR330W, strain CHS5, hits give low values 1.01 | S. cerevisiae deletion strains, locus YLR342W, strain FKS1 (second series), hits give low values 0.992 | S. cerevisiae deletion strains, locus YLR342W, strain FKS1, hits give low values 1 | S. cerevisiae deletion strains, locus YLR357W, strain rsc2, hits give low values 0.997 | S. cerevisiae deletion strains, locus YLR370C, strain arc18, hits give low values 1.01 | S. cerevisiae deletion strains, locus YLR371W, strain rom2, hits give low values 1.01 | S. cerevisiae deletion strains, locus YLR384C, strain iki3, hits give low values 0.99 | S. cerevisiae deletion strains, locus YLR418C, strain cdc73, hits give low values 1.07 | S. cerevisiae deletion strains, locus YML016C, strain PPZ1, hits give low values 0.999 | S. cerevisiae deletion strains, locus YML032C, strain rad52, hits give low values 1.03 | S. cerevisiae deletion strains, locus YML120C, strain ndi1, hits give low values 1 | S. cerevisiae deletion strains, locus YML124C, strain tub3, hits give low values 1.02 | S. cerevisiae deletion strains, locus YMR058W, strain fet3, hits give low values 1.02 | S. cerevisiae deletion strains, locus YMR078C, strain ctf18, hits give low values 1.03 | S. cerevisiae deletion strains, locus YMR125W, strain sto1, hits give low values 1 | S. cerevisiae deletion strains, locus YMR129W, hits give low values 1.01 | S. cerevisiae deletion strains, locus YMR205C, strain PFK2, hits give low values 1.01 | S. cerevisiae deletion strains, locus YMR223W, strain ubp8, hits give low values 1.02 | S. cerevisiae deletion strains, locus YMR231W, strain pep5, hits give low values 1 | S. cerevisiae deletion strains, locus YMR263W, strain SAP30, hits give low values 1.03 | S. cerevisiae deletion strains, locus YMR307W, strain GAS1, hits give low values 1.01 | S. cerevisiae deletion strains, locus YNL067W, strain RPL9B, hits give low values 1.03 | S. cerevisiae deletion strains, locus YNL071W, strain lat1, hits give low values 1.02 | S. cerevisiae deletion strains, locus YNL128W, strain TEP1, hits give low values 1.03 | S. cerevisiae deletion strains, locus YNL153C, strain GIM3, hits give low values 1.03 | S. cerevisiae deletion strains, locus YNL183C, strain NPR1, hits give low values 0.899 | S. cerevisiae deletion strains, locus YNL209W, strain ssb2, hits give low values 0.989 | S. cerevisiae deletion strains, locus YNL233W, strain BNI4, hits give low values 1.02 | S. cerevisiae deletion strains, locus YNL248C, strain rpa49, hits give low values 1.06 | S. cerevisiae deletion strains, locus YNL250W, strain rad50, hits give low values 1.02 | S. cerevisiae deletion strains, locus YNL271C, strain bni1, hits give low values 1.03 | S. cerevisiae deletion strains, locus YNL298W, strain CLA4, hits give low values 1.02 | S. cerevisiae deletion strains, locus YNL307C, strain MCK1, hits give low values 1.03 | S. cerevisiae deletion strains, locus YNL322C, strain KRE1 (second series), hits give low values 1.01 | S. cerevisiae deletion strains, locus YNL322C, strain KRE1, hits give low values 1.01 | S. cerevisiae deletion strains, locus YNR049C, strain mso1, hits give low values 1 | S. cerevisiae deletion strains, locus YNR052C, strain pop2, hits give low values 1.02 | S. cerevisiae deletion strains, locus YOL006C, strain TOP1, hits give low values 1.11 | S. cerevisiae deletion strains, locus YOL012C, strain htz1 1.15 | S. cerevisiae deletion strains, locus YOL147C, strain pex11, hits give low values 1.02 | S. cerevisiae deletion strains, locus YOR001W, strain rrp6, hits give low values 1.02 | S. cerevisiae deletion strains, locus YOR061W, strain CKA2, hits give low values 1.01 | S. cerevisiae deletion strains, locus YOR069W, strain VPS5, hits give low values 0.987 | S. cerevisiae deletion strains, locus YOR070C, strain gyp1, hits give low values 1 | S. cerevisiae deletion strains, locus YOR080W, strain dia2, hits give low values 0.996 | S. cerevisiae deletion strains, locus YOR083W, strain WHI5, hits give low values 0.998 | S. cerevisiae deletion strains, locus YOR106W, strain vam3, hits give low values 0.98 | S. cerevisiae deletion strains, locus YOR136W, strain idh2, hits give low values 1.03 | S. cerevisiae deletion strains, locus YOR144C, strain elg1, hits give low values 1.01 | S. cerevisiae deletion strains, locus YOR184W, strain ser1, hits give low values 1.03 | S. cerevisiae deletion strains, locus YOR231W, strain MKK1, hits give low values 0.996 | S. cerevisiae deletion strains, locus YOR265W, strain rbl2, hits give low values 0.997 | S. cerevisiae deletion strains, locus YOR270C, strain vph1, hits give low values 1.05 | S. cerevisiae deletion strains, locus YOR290C, strain snf2, hits give low values 1.01 | S. cerevisiae deletion strains, locus YOR316C, strain cot1, hits give low values 1.03 | S. cerevisiae deletion strains, locus YPL051W, strain arl3, hits give low values 0.988 | S. cerevisiae deletion strains, locus YPL055C, strain LGE1, hits give low values 1.03 | S. cerevisiae deletion strains, locus YPL078C, strain atp4, hits give low values 1.01 | S. cerevisiae deletion strains, locus YPL106C, strain sse1, hits give low values 1.01 | S. cerevisiae deletion strains, locus YPL240C, strain hsp82, hits give low values 1.03 | S. cerevisiae deletion strains, locus YPL241C, strain CIN2, hits give low values 1.01 | S. cerevisiae deletion strains, locus YPL256C, strain CLN2, hits give low values 1.03 | S. cerevisiae deletion strains, locus YPR119W, strain clb2, hits give low values 1.01 | S. cerevisiae deletion strains, locus YPR141C, strain kar3, hits give low values 1.02 | S. cerevisiae deletion strains, locus YPR163C, strain tif3, hits give low values 1.02 | S. cerevisiae deletion strains, locus YPR167C, strain met16, hits give low values 1.02 | S. cerevisiae deletion strains, strain wtn01, hits give low values 1.02 | S. cerevisiae strains, strain wild type, hits give low values 1.02
